Bioassay records from PubChem BioAssay.
This is a sample that favours compounds with a hit; in the whole collection about 10% have one here.
JMJD2A Tudor: qHTS Assay for Inhibitors of JMJD2A-Tudor Domain; Lysine-specific demethylase 4A (Homo sapiens), O75164; AlphaScreen JMJD2A-Tudor / H3K4me3 peptide binding; Potency, µM (titrated, usually from 114 µM), usual class: inhibitors; hit rate 4.4% among 390,000; note: nearly all actives have a fitted effect of over 50% in size
Target sequence (O75164 whole entry, looked up, the tested form may be a part): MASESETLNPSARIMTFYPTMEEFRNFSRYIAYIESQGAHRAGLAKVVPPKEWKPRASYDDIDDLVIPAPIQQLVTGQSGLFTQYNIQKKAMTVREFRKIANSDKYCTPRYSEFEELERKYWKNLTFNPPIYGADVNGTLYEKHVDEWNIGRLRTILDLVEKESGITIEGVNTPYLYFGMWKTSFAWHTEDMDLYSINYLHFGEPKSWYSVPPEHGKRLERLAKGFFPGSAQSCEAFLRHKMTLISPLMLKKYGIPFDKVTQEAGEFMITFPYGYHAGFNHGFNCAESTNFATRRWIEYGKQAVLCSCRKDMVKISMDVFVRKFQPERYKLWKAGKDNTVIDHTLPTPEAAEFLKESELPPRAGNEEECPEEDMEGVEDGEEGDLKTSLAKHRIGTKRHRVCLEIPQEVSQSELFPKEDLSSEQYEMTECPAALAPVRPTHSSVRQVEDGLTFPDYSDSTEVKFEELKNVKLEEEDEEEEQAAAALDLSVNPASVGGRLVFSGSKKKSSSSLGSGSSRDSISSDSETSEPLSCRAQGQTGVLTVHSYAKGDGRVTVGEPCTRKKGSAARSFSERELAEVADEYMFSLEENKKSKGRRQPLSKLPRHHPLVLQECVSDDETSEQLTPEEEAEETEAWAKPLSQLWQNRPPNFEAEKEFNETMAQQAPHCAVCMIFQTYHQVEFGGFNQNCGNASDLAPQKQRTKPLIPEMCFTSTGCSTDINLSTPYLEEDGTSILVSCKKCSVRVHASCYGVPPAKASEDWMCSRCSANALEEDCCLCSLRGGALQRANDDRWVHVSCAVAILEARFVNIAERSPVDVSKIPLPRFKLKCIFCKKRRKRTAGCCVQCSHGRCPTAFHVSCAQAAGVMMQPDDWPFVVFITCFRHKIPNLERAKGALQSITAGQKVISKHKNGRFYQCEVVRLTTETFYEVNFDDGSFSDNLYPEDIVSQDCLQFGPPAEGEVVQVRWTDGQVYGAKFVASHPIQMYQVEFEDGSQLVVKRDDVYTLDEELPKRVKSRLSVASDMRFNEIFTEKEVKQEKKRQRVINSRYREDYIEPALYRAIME
G9a inh: qHTS Assay for Inhibitors of Histone Lysine Methyltransferase G9a; Histone-lysine N-methyltransferase EHMT2 (Homo sapiens), Q96KQ7; Potency, µM (doses to about 102 µM), hits mostly inhibitors; G9a H3K9 monomethylation, AlphaScreen, 2 h; AID 504332, 2011; hit rate 8.8% among 350,000; note: nearly all actives have a fitted effect of over 75% in size
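Step 1: enzyme (final 20 nM) with compound, 15 min RT. Step 2: substrate peptide 500 nM and SAM 20 uM, 2 h RT. Step 3: anti-H3K9me1 antibody and AlphaScreen beads, 10 min, then plate read.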
HP1b binding inh: HTS for Inhibitors of HP1-beta Chromodomain Interactions with Methylated Histone Tails; Chromobox protein homolog 1 (Homo sapiens), P83916; AlphaScreen HP1-beta / biotin-H3K9me3 peptide binding; Potency, µM (doses to about 114 µM), usual class: inhibitors; hit rate 0.56% among 390,000; AID 540317, 2011; note: nearly all actives have a fitted effect of over 70% in size
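HP1-beta protein (50 nM final) preincubated 30 min at room temperature with biotinylated H3(1-18)K9me3 peptide (50 nM) in PBS pH 7.4, 0.01% Tween-20, then compound added for 30 min. AlphaScreen streptavidin donor/nickel chelate acceptor beads (10 ug/mL final), 30 min dark, luminescence read.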
Six1-Eya2 inh: qHTS Assay for Inhibitors of the Six1/Eya2 Interaction | hit rate 0.56% among 360,000 | AlphaScreen GST-Six1/His-Eya2 binding, biochemical; stronger effect = lower value | Homeobox protein SIX1 (Homo sapiens) + Protein phosphatase EYA2 (Homo sapiens), … | activity change, % (concentration not given with the values); in the data active = activity change below about -65%; inconclusive = mostly about -30% to -63%
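Six1/Eya2 binding was read as AlphaScreen signal after compounds were pinned into GST-Six1 plus His-tagged Eya2 (5X stock 250/500 nM) in pH 8.0 Tris/NaCl/TCEP buffer, beads added, then incubated 1 h, 37 C, dark.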
CtBP-E1A inh: qHTS Assay for Inhibitors of the CtBP/E1A Interaction; CtBP / adenovirus E1A interaction (AlphaScreen); AlphaScreen GST-E1A/His-CtBP binding, 1536-well; stronger effect = lower value; activity change, % (no concentration beside the values); hit rate 0.49% among 340,000; in the data active = activity change below about -65%; inconclusive = mostly about -30% to -63%
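AlphaScreen with 125 nM GST-E1A and 125 nM His-CtBP (5X stocks) in Tris pH 8.0, 300 mM NaCl, BSA, Tween 20, TCEP. Compounds preincubated 2 h at 37 deg C, then glutathione donor/nickel acceptor beads added for 1 h at 37 deg C in dark.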
BAZ2B inh: qHTS Assay for Inhibitors of BAZ2B; Bromodomain adjacent to zinc finger domain protein 2B (Homo sapiens), Q9UIF8; AlphaScreen BAZ2B-H3K14Ac peptide displacement; Potency, µM (doses to about 114 µM), most hits filed as inhibitors; hit rate 4.4% among 360,000; note: nearly all actives have a fitted effect of over 60% in size
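Inhibition is scored as reduced AlphaScreen emission. The BAZ2B/b-H3(5-23)K14Ac complex (50 nM each) in PBS pH 7.4, 0.01% Tween-20 meets compound (up to 110 uM) for 30 min at RT before bead addition.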
ME-1 prolif: qHTS Assay for Compounds Blocking the Interaction Between CBF-beta and RUNX1 for the Treatment of Acute Myeloid Leukemia: ME-1 cellular proliferation. shares compounds with BAZ2B inh. hit rate 20% among 140. ME-1 cell proliferation, ATP luminescence, 48 h. AID 504370, 2011. Potency, µM (highest dose often 56.1 µM), most hits filed as inhibitors
Hits are given with their value; ! = a repeat was not active; [ ] = another dose, or the depositor's remark. Unless noted, calls come from the whole dose curve; as a rule, active = well fitted curve in the direction sought with a large enough effect; inconclusive = small, poorly fitted or top-dose-only effect, or another doubt; inactive = no such curve, though single readings can be large; an effect the other way counts as inactive or inconclusive.

`O=C(COC(=O)C1CC2CCCC(C1)C2=O)c1cccc(Br)c1` (configuration not stated) gave JMJD2A Tudor inactive, G9a inh inconclusive, HP1b binding inh inactive, Six1-Eya2 inh inactive and BAZ2B inh inactive.
COc1ccc2c(c1)-c1nc(N)sc1CC2 was read as JMJD2A Tudor inconclusive, G9a inh 25.1µM, HP1b binding inh inconclusive, Six1-Eya2 inh inactive, CtBP-E1A inh inactive, BAZ2B inh inconclusive and ME-1 prolif inactive.
For CC(=O)c1ccc(NC(=O)c2sc(-n3nc(C)c(CCC(C)C)c3C)nc2C)cc1 the results were JMJD2A Tudor inactive, G9a inh inactive, HP1b binding inh inactive and BAZ2B inh inactive.
O=C1c2ccccc2C(=O)N1/N=C/c1ccc(O)c(O)c1O was read as JMJD2A Tudor 22.4µM, G9a inh inconclusive, HP1b binding inh 22.4µM, Six1-Eya2 inh inconclusive, CtBP-E1A inh inconclusive, BAZ2B inh inconclusive and ME-1 prolif inconclusive.
Screening Oc1ccc(/C=N/NC(=S)Nc2cccnc2)c(O)c1O returned JMJD2A Tudor 3.55µM, G9a inh inactive, HP1b binding inh 5.01µM, Six1-Eya2 inh -89.4, CtBP-E1A inh -93.4, BAZ2B inh 2.24µM and ME-1 prolif inconclusive.
For Cc1ccc(CN2CCC(CNC(=O)c3cnn(-c4ccccc4)c3C3CCN(C(=O)OC(C)(C)C)CC3)CC2)cc1 the results were JMJD2A Tudor inactive, G9a inh inactive, HP1b binding inh inactive and BAZ2B inh inactive.
Screening Cc1ccc(C(=O)c2cn(CC(=O)NC3CCCCC3)c3nc(C)ccc3c2=O)cc1 returned JMJD2A Tudor inactive, G9a inh inactive, HP1b binding inh inactive and BAZ2B inh inactive.
`N[C@H](Cc1ccc(O)c(O)c1)C(=O)O` gave G9a inh 17.8µM and ME-1 prolif inactive.
For CC/C(=C(\c1ccccc1)c1ccc(OCCN(C)C)cc1)c1ccccc1 the results were JMJD2A Tudor 44.7µM, G9a inh 18.9µM!, HP1b binding inh inconclusive, Six1-Eya2 inh inactive, CtBP-E1A inh inconclusive, BAZ2B inh 35.5µM and ME-1 prolif 24.4µM.
Screening C[C@@]12C=Cc3occc3[C@H]1CC[C@]13CC(=O)[C@@H](CC[C@H]12)C3 returned JMJD2A Tudor inactive and HP1b binding inh inactive.
Cc1ccc(NS(=O)(=O)c2cc(C(=O)Nc3cccnc3)ccc2C)cc1 was read as JMJD2A Tudor inconclusive, G9a inh 79µM, HP1b binding inh inactive, Six1-Eya2 inh inactive, CtBP-E1A inh inactive and BAZ2B inh inactive.
NS(=O)(=O)c1ccc(NC(=O)Cc2cccs2)cc1 was read as JMJD2A Tudor inactive, G9a inh inactive, HP1b binding inh inactive, Six1-Eya2 inh inactive, CtBP-E1A inh inactive and BAZ2B inh inactive.
Screening CCNC1=C(Cl)C(=O)c2ccccc2C1=O returned JMJD2A Tudor 50.1µM, G9a inh inconclusive, HP1b binding inh inconclusive, Six1-Eya2 inh inconclusive, CtBP-E1A inh inconclusive, BAZ2B inh 35.5µM and ME-1 prolif inconclusive.
`CCc1ccc(S(=O)(=O)/N=C2\C=C(Nc3cccc(C(=O)O)c3)C(=O)c3ccccc32)cc1` gave JMJD2A Tudor 17.8µM, G9a inh 14.1µM, HP1b binding inh inconclusive, Six1-Eya2 inh inconclusive, CtBP-E1A inh -74.9 and BAZ2B inh 10µM.
COc1cc(C2c3cc4c(cc3C(OC3OC5COC(C)O[C@@H]5C(O)C3O)C3COC(=O)C23)OCO4)cc(OC)c1O (some centres not stated) was read as G9a inh inactive[2.33 µM] and ME-1 prolif 0.794µM.
O=S(=O)(c1ccc2[nH]c3c(c2c1)CCCC3)N1CCN(c2cccc(C(F)(F)F)c2)CC1 was read as JMJD2A Tudor inconclusive, G9a inh inactive, HP1b binding inh inactive and BAZ2B inh inactive.
`CCOC(=O)c1c(C)[nH]c(C)c1S(=O)(=O)N1CCCC(C(=O)NCc2ccc(Cl)cc2)C1` (configuration not stated) gave JMJD2A Tudor inactive, G9a inh inactive, HP1b binding inh inactive and BAZ2B inh inactive.
For c1ccc(CSc2ccc(-c3ccccn3)nn2)nc1 the results were JMJD2A Tudor inconclusive, G9a inh inactive, HP1b binding inh inactive, Six1-Eya2 inh -92.9, CtBP-E1A inh -94.2, BAZ2B inh 4.47µM and ME-1 prolif inconclusive.
Cc1cc(C)c(C(=O)CSc2n[nH]c(-c3ccncc3)n2)c(C)c1 was read as JMJD2A Tudor inactive, HP1b binding inh inactive, Six1-Eya2 inh inactive, CtBP-E1A inh inactive and BAZ2B inh inactive.
For CCc1ccc(S(=O)(=O)/N=C2\C=CC(=O)c3ccccc32)cc1 the results were G9a inh 14.1µM and BAZ2B inh 35.5µM.
COc1ccc(NC(=O)CCS(=O)(=O)c2nc(-c3cccs3)cc(C(F)(F)F)n2)cc1OC was read as JMJD2A Tudor inactive, G9a inh inactive, HP1b binding inh inactive and BAZ2B inh inactive.
CCOc1ccc(-c2nnc3ccc(SCc4ccc(C(=O)OC)o4)nn23)cc1 was read as JMJD2A Tudor inactive, G9a inh 11.2µM, HP1b binding inh inactive, Six1-Eya2 inh inactive, CtBP-E1A inh inactive and BAZ2B inh inactive.
N=c1n(CCO)c2ccccc2n1Cc1ccccc1F was read as JMJD2A Tudor inactive, G9a inh inactive, HP1b binding inh inactive and BAZ2B inh inactive.
Screening CCC(C)Nc1nc(N)c([N+](=O)[O-])c(Nc2cc(OC)ccc2OC)n1 (configuration not stated) returned JMJD2A Tudor 39.8µM, G9a inh inconclusive, HP1b binding inh inconclusive, Six1-Eya2 inh inconclusive, CtBP-E1A inh inconclusive and BAZ2B inh 17.8µM.
`Nc1ccn([C@@H]2O[C@H](CO)[C@@H](O)[C@@H]2O)c(=O)n1` gave JMJD2A Tudor inactive, G9a inh inactive, HP1b binding inh inactive, Six1-Eya2 inh inactive, CtBP-E1A inh inactive, BAZ2B inh inconclusive and ME-1 prolif 0.282µM.
O=C(Oc1ccc(N2C(=O)C3C4CCC(C4)C3C2=O)cc1)c1ccco1 (configuration not stated) was read as JMJD2A Tudor inactive, G9a inh inactive, HP1b binding inh inactive, Six1-Eya2 inh inactive, CtBP-E1A inh inactive and BAZ2B inh inactive.
